Assay outcomes: PubChem, Pan Lab, Icahn School of Medicine at Mount Sinai
The full list was thinned out, with hits kept by preference.
ROC1-CUL1 inh: blocks human RBX1-Cullin-1 di-ubiquitin formation; inhibition, % at 10 µM; P62877+Q13616; actives 0.6% (n = 140,000); AID 1347404; in vitro K48 di-Ub FRET, acceptor:donor ratio, 45 min; in the data active means inhibition above about 25%
The depositor's hits bear a star.

For COc1cc(/C=C2\C(=O)NN(c3ccccc3)C2=O)cc(I)c1OCc1ccc(Cl)c(Cl)c1 the results were ROC1-CUL1 inh 12.4.
`CCN(CC)c1ccc(C2C(C(N)=O)C(C)=Nc3nc(SCc4ccccc4)nn32)cc1` (centres undefined) gave ROC1-CUL1 inh -8.1.
For O=C(OCCOc1ccccc1)c1ccc(-c2ccccc2)cc1 the results were ROC1-CUL1 inh 0.4.
Screening Cc1nc(SCCN2CCOCC2)cc(-c2ccccc2)n1 returned ROC1-CUL1 inh -3.1.
O=C1N=c2ccccc2=C1c1sc(Nc2ccc(Br)cc2)nc1O was read as ROC1-CUL1 inh 4.0.
Screening COc1cc(/C=N/NC(=O)COc2c(C)cccc2C)ccc1OCc1cccc(F)c1 returned ROC1-CUL1 inh 7.1.
`O=C1SC(SCc2ccccc2Cl)=N/C1=C\c1ccco1` gave ROC1-CUL1 inh -4.6.
For O=C(CCC1(Cc2ccc3ccccc3c2)CCC(=O)N1)NCc1cnn(-c2ccc(F)cc2)c1 (centres undefined) the results were ROC1-CUL1 inh 3.7.
Screening COc1ccccc1/C=C/C(=O)C1C=C(Br)C=C(Br)C(=O)C1=O (centres undefined) returned ROC1-CUL1 inh 27.6*.
Screening CCCCCCOc1cc(/C=C/C(=O)O)c(OCCCCCC)cc1/C=C/C(=O)O returned ROC1-CUL1 inh 89.4*.
Screening CCOc1cc(/C=C2\C(=O)NC(=O)N(c3ccc(Cl)cc3)C2=O)cc(Br)c1O returned ROC1-CUL1 inh 3.7.
`COc1cccc(Cn2nnc3c2C(=O)c2ccccc2C3=O)c1` gave ROC1-CUL1 inh -0.8.
CCN(CC)c1ccc(/C=C2\N=C(c3ccccc3)OC2=O)cc1 was read as ROC1-CUL1 inh 31.7*.
Screening O=C1CCC(=O)N1c1cccc(Cl)c1 returned ROC1-CUL1 inh 7.9.
Screening CCCC(=O)Nc1ccccc1O returned ROC1-CUL1 inh -0.4.
OC(c1ccccc1)c1ncc2sccc2n1 (centres undefined) was read as ROC1-CUL1 inh -0.9.
`COc1ccc(CNC(=O)C2C(=O)N=C3C=C(C)C=CN3C2=O)cc1` (centres undefined) gave ROC1-CUL1 inh 5.2.
Cc1ccccc1NC(=O)CN1C(=O)S/C(=C/c2cn(C(C)C)c3ccccc23)C1=O was read as ROC1-CUL1 inh -6.1.
CC(=O)Nc1cccc2nc(CN3CCC(n4nccc4NC(C)=O)CC3)ccc12 was read as ROC1-CUL1 inh 5.9.
Screening CCN=C1CC=C(Br)C=C(C(=O)/C=C/c2ccc(C(F)(F)F)cc2)C1=O returned ROC1-CUL1 inh 5.5.
Screening Cc1ccc(C(=O)O)c(SCC(=O)C23CC4CC(CC(C4)C2)C3)n1 returned ROC1-CUL1 inh -1.0.
For O=C1NC(=Nc2ccccc2)S/C1=C/c1ccc(-c2ccc(Cl)cc2Cl)o1 the results were ROC1-CUL1 inh -3.4.
For COC(=O)c1cccc(C(=O)N2CCc3onc(-c4ccccc4F)c3C2)c1 the results were ROC1-CUL1 inh -6.2.
`O=C(O)c1cnn2c(C(F)(F)F)cc(-c3ccc(Br)cc3)nc12` gave ROC1-CUL1 inh -0.8.
Screening Cc1cc(NS(=O)(=O)c2ccc(NC(=O)COc3cccc(C(C)C)c3)cc2)no1 returned ROC1-CUL1 inh -1.1.
Oc1ccc(-c2cnc3ccccc3n2)cc1 was read as ROC1-CUL1 inh 3.2.
Screening Cc1ccc2oc(Nc3ncc(C(=O)Nc4ccccc4C)c(C)n3)nc2c1 returned ROC1-CUL1 inh -8.7.
Screening c1ccc2c(c1)cc(N1CCCC1)c1ccccc12 returned ROC1-CUL1 inh 89.7*.
Screening COc1ccc(-n2c(C)cn3c4c(=O)[nH]c(=O)n(C)c4nc23)cc1 returned ROC1-CUL1 inh 7.5.
For CCOC(=O)NC(O/N=C(\N)c1ccccc1)(C(=O)OCC)C(F)(F)F (centres undefined) the results were ROC1-CUL1 inh 4.2.
For CCCc1cc(C(=O)N2CCN(c3cccc(C)c3C)CC2)cs1 the results were ROC1-CUL1 inh 4.8.
`O=C(CS(=O)(=O)Cc1ccccc1)Nc1ccc(S(=O)(=O)Nc2nccs2)cc1` gave ROC1-CUL1 inh 7.4.
For O=C1SC(SCc2ccccc2Cl)=N/C1=C\C=C\c1ccco1 the results were ROC1-CUL1 inh 88.1*.
Screening Cc1nc(CN(C)C(=O)Nc2nc(-c3ccccc3)ns2)cs1 returned ROC1-CUL1 inh 4.2.
For CN1C(=O)/C(=C/c2cc(Br)c(Sc3ccc(Cl)cc3)o2)C(=O)NC1=S the results were ROC1-CUL1 inh 48.1*.
For O=C(c1cc2c(=O)n3ccccc3nc2n1Cc1ccccc1)N1CCOCC1 the results were ROC1-CUL1 inh -6.0.
COC12C=CC(CC1)C1C(=O)c3cccc(O)c3C(=O)C12 (centres undefined) was read as ROC1-CUL1 inh 1.4.
